We go through one compound from PubChem BioAssay AID2515 (National Center for Advancing Translational Sciences (NCATS), 2010).

Records with an inconclusive call do not appear. Calls of active or inactive are those of the source. The call rests on the fitted dose curve; in most records, active means well fitted inhibition curve with a large enough effect; inconclusive means small, poorly fitted or top-dose-only effect; inactive means flat fitted curve, though single readings scatter.

The experiment addresses Luciferin 4-monooxygenase (Photinus pyralis) (UniProt P08659). Put plainly: Counterscreen Assay for Enhancers of SMN2 Splice Variant Expression: Interaction with Luciferase Reporter for Probe SAR. The note with it: purified firefly luciferase, luminescence inhibition. The text has this: NIH Chemical Genomics Center [NCGC] NIH Molecular Libraries Probe Production centers Network [MLPCN] MLPCN Grant: R03 MH084179-01 Assay Submitter (PI): Elliot Androphy NCGC Assay Overview: Spinal muscular atrophy (SMA) is caused by insufficient levels of the survival motor neuron protein SMN. The SMN locus on chromosome 5q13 contains two inverted copies of SMN called SMN1 and SMN2 which are 99% identical at the amino acid level. SMN1 is a fully functional protein and SMN2 skips exon 7 90% of the time. Skipping of exon 7 produces non-functional protein product. 10% of the SMN2 protein includes exon 7 and is fully functional. In the SMA disease state, mutations in the SMN1 locus are the cause of the disease state. […]
NCGC Assay Protocol Summary: The primary screen utilizes a luciferase reporter gene assay, combining the promoter and splicing based cassettes in tandem with the major portion of the native SMN1 cDNA, and then transfected into HEK293 cells. […] Sequence, Parameter, Value, Description (1) Reagent, 2.5 uL, Enzyme in buffer (note A) (2) Compound, 23 nL, From stock solutions (3) Time, 5 minutes, Room temp (4) Reagent#2.5 ul, Luciferase detection reagent (note B) (5) Detector, 1 sec integrate, Luminescent read on Viewlux (note C) Sigma enzyme (1 mg) considered to be MW 61,000 diluted in 357 ul assay buffer to 50 uM stock. […]
A general note: Counterscreens check selectivity or assay interference.

Sequence of Luciferin 4-monooxygenase (Photinus pyralis) (P08659 whole entry, looked up, canonical isoform): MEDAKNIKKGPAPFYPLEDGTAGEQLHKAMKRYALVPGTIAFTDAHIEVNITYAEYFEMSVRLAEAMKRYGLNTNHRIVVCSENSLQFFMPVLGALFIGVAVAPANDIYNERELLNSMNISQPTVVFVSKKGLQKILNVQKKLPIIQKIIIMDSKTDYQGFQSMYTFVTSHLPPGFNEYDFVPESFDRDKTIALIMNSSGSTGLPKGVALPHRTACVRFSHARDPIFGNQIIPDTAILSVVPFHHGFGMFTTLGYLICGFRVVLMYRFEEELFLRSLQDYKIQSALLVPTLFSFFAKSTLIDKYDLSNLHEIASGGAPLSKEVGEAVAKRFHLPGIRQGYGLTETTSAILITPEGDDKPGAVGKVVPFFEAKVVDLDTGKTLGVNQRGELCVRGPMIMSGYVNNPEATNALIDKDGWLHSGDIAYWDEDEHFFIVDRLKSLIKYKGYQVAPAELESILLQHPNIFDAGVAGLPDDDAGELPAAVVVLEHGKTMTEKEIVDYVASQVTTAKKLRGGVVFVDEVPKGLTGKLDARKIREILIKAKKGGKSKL

As to `Brc1ccc(-c2csc(N3CCCCC3)n2)cc1`, the Potency was 17.9 µM (active).
